In the library only some 3.1% were active in any assay of this set; here they are far more common.
KAT2A inh: qHTS Assay for Inhibitors of GCN5L2; GCN5L2 HAT assay, ThioGlo1 CoA-SH fluorescence; 0.21% of 390,000 active; Histone acetyltransferase KAT2A (Homo sapiens), Q92830; Potency, µM (top dose mostly 58.9 µM), inactives show top-dose activity change, negative = inhibition, usual class: inhibitors; note: potency is the fitted concentration of half-maximal effect
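qHTS, 1536-well. 20nM enzyme, pH 7.5 HEPES/EDTA/Tween-20 buffer; 15 min compound preinc., RT. Start: 75uM H3(1-25), 70uM AcCoA, 50uM ThioGlo1. Read Ex340/Em540 at t=0 (autofluorescence flag) and t=20 min.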
VDR inhibitor: Inhibitors of the vitamin D receptor (VDR): qHTS; VDR-SRC2-3 peptide fluorescence polarization, 2 h; Potency, µM, for inactives: max response, negative = inhibition, most hits filed as inhibitors; 0.93% of 400,000 active; note: potency is the fitted concentration of half-maximal effect
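After 23 nl compound addition and a short centrifugation, plates sat for 2 hours at ambient temperature; polarization of fluorescence then indicated loss of VDR binding to peptide SRC2-3.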
GLS inh: qHTS for Inhibitors of Glutaminase (GLS); Potency, µM (top dose mostly 45.5 µM), without a hit: at the top dose activity change, negative = inhibition, actives largely listed as inhibitors; 0.21% of 410,000 active; Glutaminase kidney isoform, mitochondrial (Homo sapiens), O94925; GLS enzymatic activity, qHTS titration; AID 624170, 2012; note: potency is the fitted concentration of half-maximal effect
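Coupled fluorescence readout: glutamate oxidase/HRP/Amplex Red detect glutamate formed by hKGA from L-glutamine (1 mM solution added). Buffer 45 mM KH2PO4 pH 8.2, 0.02% Tween-20; reads at t0 and 30 min RT.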
PLK1 PBD inh: qHTS for Inhibitors of PLK1-PDB (polo-like kinase 1 - polo-box domain): Primary Screen; 2.8% of 360,000 active; Potency, µM, without a hit: max response, negative = inhibition, hits mostly inhibitors; Plk1 PBD binding of FITC phosphopeptide, fluorescence polarization; Serine/threonine-protein kinase PLK1 (Homo sapiens), P53350; AID 720504, 2013; note: potency is the fitted concentration of half-maximal effect; series mostly up to about 57 µM; nearly all actives have a fitted effect of over 65% in size
Target sequence (P53350 whole entry, looked up, the tested form may be a part): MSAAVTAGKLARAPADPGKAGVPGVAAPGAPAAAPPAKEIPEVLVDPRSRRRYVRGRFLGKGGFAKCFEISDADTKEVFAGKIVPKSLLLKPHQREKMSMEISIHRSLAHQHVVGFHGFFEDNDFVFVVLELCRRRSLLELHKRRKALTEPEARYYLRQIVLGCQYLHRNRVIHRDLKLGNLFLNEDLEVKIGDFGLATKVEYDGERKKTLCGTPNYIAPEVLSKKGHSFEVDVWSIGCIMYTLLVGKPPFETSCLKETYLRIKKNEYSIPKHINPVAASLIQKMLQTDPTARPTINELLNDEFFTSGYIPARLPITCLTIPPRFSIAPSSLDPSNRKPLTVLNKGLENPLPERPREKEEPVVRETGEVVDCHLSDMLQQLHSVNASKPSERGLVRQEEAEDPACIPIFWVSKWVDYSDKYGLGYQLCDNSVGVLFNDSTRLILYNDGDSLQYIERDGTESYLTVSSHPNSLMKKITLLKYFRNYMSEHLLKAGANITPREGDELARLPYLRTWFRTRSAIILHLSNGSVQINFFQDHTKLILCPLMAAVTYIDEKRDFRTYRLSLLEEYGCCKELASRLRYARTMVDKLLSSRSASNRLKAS
PI4K2A inh: qHTS for small molecular inhibitors of PI4K2A. Phosphatidylinositol 4-kinase type 2-alpha (Homo sapiens), Q9BTU6. purified PI4K2A, ADP-Glo luminescence, 1 h; active compounds read low. activity change, negative = inhibition, % at 76.9 µM. 0.13% of 420,000 active. AID 1346378, 2018; in the data active = activity change below about -50%; inconclusive = mostly about -30% to -49%;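 note: -100% = wells without enzyme as full effect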
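PI4K2A activity was measured by ADP-Glo luminescence: enzyme (4 ug/mL stock) and phosphatidylinositol (1.2 mM stock) in Tris pH 7.5/MgCl2/EGTA/Triton X-100 buffer were reacted with ATP (300 microM stock) for one hour at ambient temperature.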
* = called active by the depositor; ? = inconclusive; / = not tested or not shown; ! = repeats disagree. Unless noted, calls come from the whole dose curve; as a rule, active = well fitted curve in the direction sought with a large enough effect; inconclusive = small, poorly fitted or top-dose-only effect, or another doubt; inactive = no such curve, though single readings can be large; an effect the other way counts as inactive or inconclusive. Unless noted, % is set by controls: 0 for no effect and ±100 for the full control effect.

SMILES	KAT2A inh	VDR inhibitor	GLS inh	PLK1 PBD inh	PI4K2A inh
Cc1cccc(NS(=O)(=O)c2c(C)nc3scc(C)n3c2=O)c1	-7.3%	-1.0%	2.1%	-7.3%	-0.6
COC(=O)[C@]12C[C@H](CC(=O)N3CCN(C(=O)c4ccco4)CC3)C(=O)N(Cc3ccco3)C1=C[C@H](C(C)(C)C)O[C@@H]2C	/	/	/	/	-2.7
Cc1nn(CC(=O)NCCc2ccc(Cl)cc2)c(=O)c2cccn12	-6.9%	?	10.9%	26.7µM*	-0.4
COc1ccc(NC(=O)c2nc(SCc3ccccc3F)ncc2Cl)cc1	-8.0%	2.4%	-25.1%	/	5.5
CC1=C(C(=O)OC(C)C)C(c2ccc(Cl)cc2)n2c(sc(=Cc3ccc(OCC(=O)O)cc3)c2=O)=N1 (stereo unspecified)	/	/	7.08µM*	-19.6%	-14.5
Cn1c(-c2ccc(Br)o2)nc2ccccc21	-0.8%	3.7%	6.7%	-10.1%	-56.4*
COC(=O)[C@]12C[C@H](CC(=O)NCc3cccc4ccccc34)C(=O)N(CCC3=CCCCC3)C1=C[C@H](C1CCCC1)O[C@@H]2C	/	/	/	/	-0.7
Cc1ccc(C)c(Cn2c3ccccc3c3cnn(CC(=O)NC(C)c4ccccc4)c(=O)c32)c1 (stereo unspecified)	5.1%	12.1%	5.5%	/	0.9
c1ccc2c(-n3ccnc3)nc(-c3ccoc3)nc2c1	-26.7%	31.6µM*	/	/	/
O=C(/C=C/c1ccc([N+](=O)[O-])cc1)NC1CC2CCC1C2 (stereo unspecified)	-6.2%	?	-7.0%	5.97µM*	-6.4
Cc1ccc(Sc2cncc3sc(C(N)=O)cc23)cc1	-20.3%	1.8%	/	/	/
CCc1nnc(NS(=O)(=O)c2ccc(NC(=O)c3ccccc3)cc2)s1	-0.4%	-4.9%	5.6%	-9.6%	-5.0
O=C(O)CCCN1C(=O)/C(=C\C(Cl)=C\c2ccccc2)SC1=S	0.4%	135.2%	-2.5%	10.6µM*	-12.2
Oc1c(N=Nc2nn[nH]n2)ccc2ccccc12	/	/	20µM*	16.8µM*	?
COc1ccc(/C=C2\CCC(C3CCCC3)C2=O)cc1 (stereo unspecified)	0.3%	-10.9%	9.0%	-1.6%	-12.4
C=CCN(C(=O)CCC(=O)O)C1CC(=O)N(c2ccc(OCCC)cc2)C1=O (stereo unspecified)	-8.2%	-21.5%	60.7%	23.8µM*	-0.7
COCCn1c(=NC(=O)CCS(=O)(=O)c2ccccc2)sc2cc(C(=O)OC)ccc21	-18.8%	-7.8%	-2.4%	1.0%	-1.3
CCOC(=O)CNC(=O)CNC(=O)c1ccc(OC)cc1	-5.3%	11.9%	1.2%	-9.4%	1.1
CC1CCCCN1C(=O)COc1ccccc1F (stereo unspecified)	-8.9%	1.6%	12.1%	26.7µM*	3.0
COCCN1C=C2C(=O)C(C)(OC(=O)CCC(=O)OC)C(=O)C(Br)=C2C=C1c1ccc(OC)cc1 (stereo unspecified)	/	22.4µM*	-1.0%	?	-20.8
Cc1ccc(NC(=O)OCCCN2C(=O)CCC23CCC(C)CC3)cc1C (stereo unspecified)	/	/	/	/	-3.5
O=C1NN(c2cccc(Br)c2)C(=O)/C1=C\c1ccc(O)cc1	9.4%	?	-0.2%	23.8µM*	-12.4
c1ccc(OCc2nn3c(-c4ccncc4)nnc3s2)cc1	-2.7%	-11.9%	-5.1%	-0.4%	2.6
CC1CCCCN1C(=O)CNCc1ccc(F)cc1 (stereo unspecified)	-14.5%	-13.7%	14.6%	-0.1%	2.0
NC(=O)c1cc(N2C(=O)C=CC2=O)ccc1Cl	?	20µM*	-4.8%	21.2µM*	5.3
SMILES	KAT2A inh	VDR inhibitor	GLS inh	PLK1 PBD inh	PI4K2A inh
CCCNC(=O)c1ccc2c(=O)c(O)c(-c3ccc(C)cc3)[nH]c2c1	-6.9%	-1.5%	18.6%	0.5%	-1.5
COc1ccc(NC(=S)NC(=NS(=O)(=O)c2ccc(Cl)cc2)c2ccccc2)cc1	0.2%	-19.3%	16.6%	11.9µM*	-3.6
COCc1c(C(=O)OC)nnn1-c1ccc(C(F)(F)F)cc1[N+](=O)[O-]	-1.9%	-0.6%	5.2%	26.7µM*	-3.9
COc1ccc(C2Nc3ccccc3C(=O)N2Cc2ccccc2)cc1COc1ccc([N+](=O)[O-])c(C)c1 (stereo unspecified)	/	-17.6%	/	/	/
O=C(CSc1ccccc1)Nc1ccc(S(=O)(=O)NCC2CCCO2)cc1 (stereo unspecified)	1.6%	-0.7%	-4.0%	23.8µM*	0.4
CCCCCN1CCCCC(NC(=O)CSc2ccccc2)C1=O (stereo unspecified)	/	/	/	/	0.0

Bioassay records as filed in PubChem BioAssay.
